Measured values: PubChem BioAssay (NCI)
This is part of a sample that, as a whole, favours compounds with a hit. Of some 83,000 tested, about 20% had one in any assay.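 Testing used 96-well plates and a 48-hour single-concentration exposure. Example: -40 means 40% of the starting cells died.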 Values without a mark were called inactive. Active and inactive are the calls of the source. The calls were made as follows: active = growth percent below 10; inactive = the rest.

Legend:
Assay in all cases: NCI-60 one-dose screen, 48 h (100 = growth as untreated, 0 = no growth, -100 = all killed)
SK-MEL-2 melanoma = settings: 10 µM unless noted
EKVX NSCLC = settings: 10 µM unless noted
SN12C renal = settings: 10 µM unless noted
UO-31 renal = settings: 10 µM unless noted
TK-10 renal = settings: 10 µM unless noted
ACHN renal = settings: 10 µM unless noted
A498 renal = settings: 10 µM unless noted
CCRF-CEM leukemia = settings: 10 µM unless noted
MOLT-4 leukemia = settings: 10 µM unless noted
SR leukemia = settings: 10 µM unless noted
RPMI-8226 leukemia = settings: 10 µM unless noted
OVCAR-8 ovarian = settings: 10 µM unless noted
OVCAR-5 ovarian = settings: 10 µM unless noted
OVCAR-4 ovarian = settings: 10 µM
IGROV1 ovarian = settings: 10 µM unless noted
OVCAR-3 ovarian = settings: 10 µM unless noted
HS 578T breast = settings: 10 µM unless noted
NCI/ADR-RES ovarian = settings: 10 µM unless noted
SK-OV-3 ovarian = settings: 10 µM unless noted
CAKI-1 renal = settings: 10 µM unless noted

Row | SMILES | growth (SK-MEL-2 melanoma) | growth (EKVX NSCLC) | growth (SN12C renal) | growth (UO-31 renal) | growth (TK-10 renal) | growth (ACHN renal) | growth (A498 renal) | growth (CCRF-CEM leukemia) | growth (MOLT-4 leukemia) | growth (SR leukemia) | growth (RPMI-8226 leukemia) | growth (OVCAR-8 ovarian) | growth (OVCAR-5 ovarian) | growth (OVCAR-4 ovarian) | growth (IGROV1 ovarian) | growth (OVCAR-3 ovarian) | growth (HS 578T breast) | growth (NCI/ADR-RES ovarian) | growth (SK-OV-3 ovarian) | growth (CAKI-1 renal)
1 | C#C[C@]1(O)CC[C@H]2[C@@H]3CC=C4c5nc(N)sc5CC[C@]4(C)[C@H]3CC[C@@]21C | 58.8% | 53.7% | 82.2% | 90.4% | 80.4% | 79.6% | 36.4% | 77.7% | 36.9% | 23.6% | -7.97% (active) | 85.3% | 88.5% | 63.4% | 71.8% | 47.2% | 6.1% (active) | 62.1% |  | 
2 | COc1cc(C)cc2oc3oc(=O)c(C(=O)c4cc5cc(Br)ccc5o4)cc3c(=O)c12 | 114% | 100% | 97.6% | 72.7% | 121% | 95.8% | 92.2% |  | 106% | 102% | 120% | 104% | 98.9% | 110% | 92.8% | 107% |  | 110% | 114% | 
3 | COc1ccc(-c2cc(-c3ccccc3)nc(NCCNc3ccnc4cc(Cl)ccc34)n2)cc1 | -77.3% (active) | -88.1% (active) | -92.9% (active) | -91.9% (active) | -81.7% (active) | -94.2% (active) | 5.73% (active) | -30.7% (active) | -44.4% (active) | -7.13% (active) | -34.4% (active) | -60.2% (active) | -96.6% (active) | -48.8% (active) | -74.1% (active) | -82.6% (active) | -53.9% (active) | -71.9% (active) |  | 
4 | CC(C)=CC/C=C(/C)[C@H]1CC[C@]2(C)[C@@H]1CC[C@@H]1[C@@]3(C)CC/C(=N/O)C(C)(C)[C@@H]3CC[C@]12C | 59.2% [100 µM] | 72.2% [100 µM] | 41% [100 µM] | 58.3% [100 µM] | 82% [100 µM] | 54.3% [100 µM] | 88.8% [100 µM] | 38.4% [100 µM] | 27.6% [100 µM] | 45.2% [100 µM] | 52% [100 µM] | 40.8% [100 µM] | 80.6% [100 µM] |  | 76.2% [100 µM] | 52.4% [100 µM] | 64.3% [100 µM] | 63.9% [100 µM] | 68.8% [100 µM] | 
5 | Cc1cccc(C[C@H](NC(=O)Nc2ccc(Cl)cc2F)C(=O)N[C@@H]2C(=O)N3C[C@H](O)C[C@H]3C(=O)N3CCN(C)C[C@H]3C(=O)N[C@@H](C)C(=O)N3C[C@H](C)C[C@H]3C(=O)O[C@H]2C)c1 | 34.4% | 71.4% | 20.5% | 83.6% | 81.4% | 102% | 23.7% | 57.2% | 43.4% | 45% | 22.6% | 26.9% | 38.8% | 15.4% | 50.7% | 17.2% | 43% | 107% |  | 
6 | O=S(=O)(NCc1ccccc1)c1ncnc2nc[nH]c12 | 118% | 111% | 108% | 93.8% | 115% | 105% |  |  | 93.3% | 105% | 99.2% | 87.2% | 106% |  | 119% | 111% | 116% | 97.4% | 108% | 104%
7 | CC(C)CCSc1nc(N)nc2nc[nH]c12 | 109% | 109% | 92.8% | 86.1% | 154% | 91.5% | 116% | 102% | 116% | 89.8% | 94.6% | 94.1% | 107% | 112% | 79.9% | 103% | 122% | 104% |  | 
8 | C=CCc1nc2ccccc2s1 | 107% | 109% | 110% | 63.6% | 94.3% | 101% | 108% | 84.1% | 89.1% | 98.9% | 92.4% | 98% | 101% |  | 74.6% | 114% | 102% | 111% | 110% | 
9 | O=C(Nc1cccc(C2=NCCN2)c1)c1cccc(C(=O)Nc2cccc(C3=NCCN3)c2)c1 | 103% | 88.6% | 95.7% | 84.5% | 89.3% | 101% | 111% | 104% | 100% | 92.3% | 94.3% | 101% | 95.7% |  | 99.1% |  | 98.4% | 98.8% | 104% | 
10 | COc1ccc(/C=C/C=C\C(=O)c2ccc(-n3ccnc3)cc2)cc1 | 108% | 96.6% | 90.7% | 73.9% | 96.3% | 94.4% | 73.3% |  | 75% | 82.1% | 71.5% | 86.4% | 103% |  | 93.5% | 96.7% | 91.1% | 104% | 97% | 
11 | CCCCCC1CCCCN1C(=O)OCCCC (stereo not drawn) | 102% | 89.1% | 73.3% | 84.3% | 95.6% | 104% | 88.1% | 84.6% | 99.5% | 108% | 73.2% | 106% | 101% |  |  | 104% | 122% | 91.8% | 105% | 
12 | c1coc2occoc=2o1 | 105% | 106% | 89.2% | 92.5% | 103% | 102% |  | 98.9% | 114% | 114% | 100% | 107% | 101% |  | 109% | 103% | 104% | 107% | 99.6% | 101%
13 | C=C(C)[C@@H]1CC[C@]2(C)[C@H](CC=C3[C@@H]4[C@@H](C)[C@H](C)CC[C@]4(C(N)=O)CC[C@]32C)[C@@]1(C)CCC#N | -62.5% [100 µM] (active) | 11.8% [100 µM] | -75.7% [100 µM] (active) | -91.5% [100 µM] (active) | -10.2% [100 µM] (active) | -1.6% [100 µM] (active) | -33.6% [100 µM] (active) |  | -1.01% [100 µM] (active) | 30.2% [100 µM] | -21.1% [100 µM] (active) | 3.49% [100 µM] (active) | 1.03% [100 µM] (active) |  | 7.81% [100 µM] (active) | -53.6% [100 µM] (active) | 5.08% [100 µM] (active) | -32% [100 µM] (active) | 5.31% [100 µM] (active) | 
14 | O=C(O)c1cccc(CN2CCN(c3cc4c(cc3F)c(=O)c(C(=O)O)cn4C3CC3)CC2)c1O | 101% | 100% | 102% | 81.6% | 96.6% | 103% | 106% | 101% | 105% | 87.5% | 103% | 96.7% | 102% | 114% | 101% | 106% | 103% | 101% | 101% | 
15 | Cc1ccc(S(=O)(=O)N/N=C2\CC3CCC2(C)C3(C)C)cc1 (stereo not drawn) | 76.8% | 105% | 93.5% | 86.4% | 137% | 102% | 105% |  |  | 105% | 97.4% | 88.8% | 83.4% |  |  | 103% | 120% | 213% | 114% | 
16 | COc1ccc2nc3ccccc3c(NCCNCCO)c2c1 | -56.1% (active) | -7.03% (active) | 1.83% (active) | -7.42% (active) | -12.7% (active) | -27.4% (active) | -60.4% (active) | 10.9% | 10.1% | -11.1% (active) | 2.45% (active) | 5.82% (active) | -4.97% (active) | -10.4% (active) |  | -41.6% (active) | -25.4% (active) | 68.7% | 16.5% | 
17 | O=C(O)c1cc([N+](=O)[O-])ccc1Br | 107% | 98.5% | 101% | 86.3% | 95.5% | 94.2% | 106% | 105% | 99.8% | 112% | 99% | 101% | 90.8% | 99.2% | 103% |  | 106% | 98.1% | 113% | 
